High-throughput results as filed in PubChem BioAssay.
JMJD2A Tudor inh – qHTS Assay for Inhibitors of JMJD2A-Tudor Domain | Lysine-specific demethylase 4A (Homo sapiens), O75164 | AlphaScreen JMJD2A-Tudor / H3K4me3 peptide binding | Potency, µM (top dose mostly 114 µM), actives largely listed as inhibitors | 4.4% of 390,000 active | AID 504339, 2011; further: nearly all actives have a fitted effect of over 50% in size
G9a block – qHTS Assay for Inhibitors of Histone Lysine Methyltransferase G9a | Histone-lysine N-methyltransferase EHMT2 (Homo sapiens), Q96KQ7 | G9a H3K9 monomethylation, AlphaScreen, 2 h | Potency, µM (top dose mostly 102 µM), most hits filed as inhibitors | 8.8% of 350,000 active; further: nearly all actives have a fitted effect of over 75% in size
Target sequence (Q96KQ7 913-1193 limits assumed): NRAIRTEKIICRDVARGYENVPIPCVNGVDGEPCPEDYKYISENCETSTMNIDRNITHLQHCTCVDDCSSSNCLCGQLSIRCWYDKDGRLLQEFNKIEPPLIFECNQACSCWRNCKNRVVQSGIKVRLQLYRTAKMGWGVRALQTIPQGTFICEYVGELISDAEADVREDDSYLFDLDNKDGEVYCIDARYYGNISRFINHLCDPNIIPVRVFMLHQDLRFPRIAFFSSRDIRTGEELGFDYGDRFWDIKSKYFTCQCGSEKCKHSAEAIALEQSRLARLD
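Chemiluminescent proximity detection of H3K9 monomethylation, read after 10 min bead incubation in the dark. Reaction: 20 nM G9a, 500 nM biotin-H3K9 peptide, 20 uM SAM cofactor, 2 h, room temperature, following 15 min enzyme-compound preincubation.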
12-LOX inh – Primary qHTS assay for inhibitors of human arachidonate 12S-lipoxygenase (ALOX12): Round 2. purified 12hLO, xylenol orange hydroperoxide absorbance. Potency, µM (highest dose often 108 µM), actives largely listed as inhibitors. 1.1% of 580,000 active. Polyunsaturated fatty acid lipoxygenase ALOX12 (Homo sapiens), P18054
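Purified human 12hLO (150 nM final) in 25 mM Hepes, 0.01% Triton X-100, pH 7.0 was preincubated 15 min at room temperature with compound. Then 40 uM arachidonic acid was added, 30 min. Hydroperoxide was read by Fe-XO absorbance ratio 573/405 nm.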
HP1b chromo inh – HTS for Inhibitors of HP1-beta Chromodomain Interactions with Methylated Histone Tails; Chromobox protein homolog 1 (Homo sapiens), P83916; AlphaScreen HP1-beta / biotin-H3K9me3 peptide binding; Potency, µM (top dose mostly 114 µM), hits mostly inhibitors; 0.56% of 390,000 active; AID 540317, 2011; further: nearly all actives have a fitted effect of over 70% in size
Target sequence (P83916 whole entry, looked up): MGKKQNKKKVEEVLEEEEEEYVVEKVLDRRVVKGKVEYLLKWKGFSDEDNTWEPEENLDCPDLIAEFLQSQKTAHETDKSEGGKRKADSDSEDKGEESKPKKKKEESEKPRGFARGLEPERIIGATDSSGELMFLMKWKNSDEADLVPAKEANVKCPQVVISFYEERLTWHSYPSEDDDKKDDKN
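AlphaScreen: HP1-beta (50 nM) preformed 30 min with biotin-H3(1-18)K9me3 peptide (50 nM) in PBS pH 7.4, 0.01% Tween-20. Compound added for 30 min at RT, then streptavidin donor/nickel chelate acceptor beads (10 ug/mL) for 30 min.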
BAZ2B inh – qHTS Assay for Inhibitors of BAZ2B. 4.4% of 360,000 active. AlphaScreen BAZ2B-H3K14Ac peptide displacement. Potency, µM (series often up to 114 µM), most hits filed as inhibitors. Bromodomain adjacent to zinc finger domain protein 2B (Homo sapiens), Q9UIF8; further: nearly all actives have a fitted effect of over 60% in size
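Multi-concentration screen (max 110 uM) measuring displacement of acetylated histone H3 peptide from BAZ2B by AlphaScreen, using 50 nM protein, 50 nM peptide and 10 ug/mL streptavidin donor plus Ni-chelate acceptor beads.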
Sfp PPTase inh – qHTS Assay for Inhibitors of Bacillus subtilis Sfp phosphopantetheinyl transferase (PPTase) | 4'-phosphopantetheinyl transferase ffp (Bacillus subtilis), Q9F4F7 | Biochemical Sfp PPTase activity, qHTS | Potency, µM, hits mostly inhibitors | 3.5% of 310,000 active | AID 1490, 2009;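 further: the enzyme is Sfp with the accession as filed and its product quenches rhodamine fluorescence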
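Compounds were incubated with enzyme (final 15 nM) for 15 min at room temperature before substrate addition started the reaction. Fluorescence at 525 nm excitation, 598 nm emission was recorded immediately and after 30 minutes.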
Hits are given with their value; i = inactive; ? = inconclusive; nt = no result shown; [ ] = another dose, or the depositor's remark. Hits are enriched below; roughly 8.7% of the tested compounds scored in any of these assays. The call rests on the fitted dose curve; in most records, active means well fitted curve in the direction sought with a large enough effect; inconclusive means small, poorly fitted or top-dose-only effect, or another doubt; inactive means no such curve, though single readings can be large; an effect the other way counts as inactive or inconclusive.

SMILES	JMJD2A Tudor inh	G9a block	12-LOX inh	HP1b chromo inh	BAZ2B inh	Sfp PPTase inh
O=C(CCN1C(=O)C2C3CCC(C3)C2C1=O)OCC(=O)c1ccccc1 (stereo not drawn)	i	i	i	i	i	i
Cc1nc(N2CCN(Cc3ccc4c(c3)OCO4)CC2)nc2c1C(=O)CC(c1ccco1)C2 (stereo not drawn)	?	39.8µM	i	i	?	i
COc1cccc(/C=N/n2c(SC)nnc2-c2ccccc2)c1O	i	8.9µM	i	i	?	i
O=c1c2ccccc2c2ccccc2c(=O)n1-c1ccccc1	i	50µM	i	i	i	i
CSc1ccccc1NC(=O)COC(=O)CNC(=O)CC12CC3CC(CC(C3)C1)C2	nt	nt	i	nt	nt	nt
CCc1cccc(NC(=O)CCS(=O)(=O)c2ccc3nc(C)sc3c2)c1	i	11µM	?	i	i	nt
COc1ccc(C)cc1NC(=O)Cn1nc(C(N)=O)c2ccccc2c1=O	nt	nt	i	nt	nt	nt
Cc1cc(C)c(S(=O)(=O)c2ccccc2)c(OC(=O)c2c(Cl)cccc2Cl)n1	i	i	i	i	i	i
O=C(NCc1ccco1)c1cc(NS(=O)(=O)c2cccc([N+](=O)[O-])c2)ccc1O	i	50µM	?	i	?	i
Cc1ccc(C(=O)N2CCn3c(nnc3-c3ccc(Cl)cc3)C2)cc1	nt	nt	i[6.33 µM]	nt	nt	nt
COc1ccc(C)cc1NC(=O)Cc1nc(-c2ccccc2)oc1C	nt	nt	i	nt	nt	nt
N#CC(C#N)=C1C=CC=CN1/C(=C\c1ccccc1Cl)C(=O)c1ccccc1	50µM	14µM	i	?	?	?
COC(=O)c1c(NC(=O)CCc2ccc(C)o2)sc(C)c1C	i	?	i	i	i	20µM
Nc1ccc(N2CCCCC2)c(S(=O)(=O)Nc2ccc(Cl)cc2)c1	?	?	i	i	?	i
O=C(CC1CCOC2(CCN(C3CCN(Cc4ccccc4)CC3)CC2)C1)N1CCCC1 (stereo not drawn)	nt	nt	i	nt	nt	nt
CCOc1ccc(-n2c(-c3ccc(Br)cc3)c[n+]3c2CCCCC3)cc1	i	1.12µM	i	i	nt	i
C=CCn1c(O)c(CN2CCCCC2)c(C)c(C#N)c1=O	i	50µM	i	i	i	i
O=c1cc(Nc2ccc3c(c2)OCCO3)[nH]c(=O)n1-c1ccc(Br)cc1	i	i	i	i	i	i
CN(Cc1ccco1)C(=O)c1ccc(-c2ccc(N3CCCCCC3)nc2)cc1	nt	nt	i	nt	nt	nt
CN1c2cc(C(=O)Nc3cccc(Br)c3)ccc2C(=O)N2CCCCC21 (stereo not drawn)	nt	nt	i	nt	nt	nt
COc1ccc2[nH]cc(CCNc3ccnc(-c4ccc5c(c4)OCO5)n3)c2c1	nt	i[0.501 µM]	45µM	nt	nt	?
Cn1c(SCC(=O)N2CCN(c3ccccc3)CC2)nnc1-c1ccco1	i	i	i	i	i	i
COc1ccc(OC)c(Nc2nc(NCC(C)O)nc3c2cnn3-c2ccccc2)c1 (stereo not drawn)	nt	nt	i	nt	nt	nt
O=C1CN(C(=O)C2CNCC23CCOCC3)CCN1 (stereo not drawn)	nt	nt	i	nt	nt	nt
CNC(=O)[C@@H]1C[C@@H](O)CN1C1CCN(C(=O)c2ccccc2OC)CC1	nt	nt	i	nt	nt	nt
SMILES	JMJD2A Tudor inh	G9a block	12-LOX inh	HP1b chromo inh	BAZ2B inh	Sfp PPTase inh
COCCNC(=O)c1ccc2c(=O)n(Cc3ccco3)c(SCC(=O)Nc3ccc(OC)cc3OC)nc2c1	56µM	i	i	i	i	i
COc1cc(/C=C/c2ccc3cccc(O)c3n2)cc(Cl)c1OC	i	i	i	i	?	50.1µM
O=C(COC(=O)CCc1nc2ccccc2n1-c1ccccc1)Nc1ccc(N2CCCCC2)cc1	i	10µM	i	i	?	i
Cc1ccc2c(CN(C)Cc3nc4ccccc4c(=O)[nH]3)cc(=O)oc2c1C	nt	nt	i	nt	nt	nt
COc1ccc(-c2cc(C)no2)cc1S(=O)(=O)NCc1cccc(C)c1	i	i[0.0925 µM]	i	i	i	i
CCn1c(SCc2nc3cc(S(=O)(=O)N(C)C)ccc3n2CC)nnc1C1CC1	nt	nt	i	nt	nt	nt
Cc1ccc(-c2nn(CCC(=O)O)cc2/C=C\C(=O)c2ccc(Br)cc2)cc1	?	25µM	i	i	?	i
COc1ccc(C2=Nn3c(nnc3-c3ccccc3C)SC2)cc1	i	nt	nt	nt	nt	45µM
FC(F)(F)c1ccc(CN2CCNc3cc(Nc4cccnc4)ncc3C2)cc1	nt	nt	i	nt	nt	nt
O=C(Cn1c(-c2cccs2)cc2ccccc21)NCCCN1CCN(c2cccc(Cl)c2)CC1	?	?	i	i	25µM	nt
Cc1cccc(C)c1NC(=O)/C(=C/c1ccco1)c1ccccc1	i	31.6µM	?	i	i	22.4µM
Cc1ccc(NC(=O)CC(N)=S)cc1	8.91µM	nt	i	i	i	?
O=C(/C=C/c1ccc(Br)o1)Nc1nccs1	32µM	45µM	i	?	i	?
Cc1ccc(CNC(=O)c2ccccc2SCC(=O)NCC2CCCCC2)cc1	i	45µM	i	i	i	i
CC(C)C(O)(C#CCN1CCCC1)c1ccccc1 (stereo not drawn)	i	25µM	?	i	?	i
CCOc1cc(Br)cc2cc(C(=O)NCc3ccccc3)c(=O)oc12	nt	nt	i	nt	nt	nt
COC(=O)Nc1ccc(S(=O)(=O)NCc2ccccn2)cc1	5.6µM	i	i	i	i	i
Cc1ccc(S(=O)(=O)Nc2ccc(O)c3cccnc23)cc1	?	?	?	i	i	i
CCC1(CC)NC(=O)N(Cc2coc(-c3cccc(F)c3)n2)C1=O	nt	nt	i	nt	nt	nt
O=C(Cc1cn2ccsc2n1)NCc1ccccc1	i	i	i	i	79µM	i
CCc1ccc(C(=O)Nc2ccc3nn(-c4ccc(C)c(Cl)c4)nc3c2)cc1	i	i	i	i	i	nt
COc1ccc(O)c(C(=O)c2cc(SCC(=O)O)c3nc4sc5c(c4c(=O)n3c2)CCCC5)c1	25µM	i[12.7 µM]	35µM	25µM	22µM	?
COc1ccc(NC(=O)CNCc2ccc(Cl)cc2)cc1S(=O)(=O)N1CCOCC1	3.5µM	nt	?	?	nt	nt
Cc1cccnc1NC(=O)C1c2ccccc2C(=O)N(Cc2ccccc2)C12CCCC2 (stereo not drawn)	nt	nt	i	nt	nt	nt
CC1CN(S(=O)(=O)c2ccc(C(=O)N(CCCN(C)C)c3nc4cc5c(cc4s3)OCCO5)cc2)CC(C)O1 (stereo not drawn)	i	50.1µM	i	i	i	nt
Cc1ccccc1-n1nnnc1C1(NC2CCCCC2)CCCC1	nt	nt	i	nt	nt	nt
CCCCC(=O)N1CCC2(CC1)Nc1ccccc1NC2=O	nt	nt	i	nt	nt	nt
COc1ccc(Nc2nnc(SCc3cc(=O)n4ccsc4n3)s2)cc1	22µM	4µM	?	i	i	56µM
